The source of these data is PubChem BioAssay.

The assay concerns the target Pantothenate synthetase (Mycobacterium tuberculosis (strain ATCC 25618 / H37Rv)) (UniProt P9WIL5). Put plainly: Recombinant Mtb pantothenate synthetase (PanC) inhibitors, coupled enzyme, confirmatory (AID 375).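 Also: 0% = full reaction with vehicle and 100% = no enzyme background.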 The following applies: coupled enzyme assay; at 10 µM, hits give high values.

A number with no mark means an inactive call. No rule for the calls is given here.

Sequence of Pantothenate synthetase (Mycobacterium tuberculosis (strain ATCC 25618 / H37Rv)) (P9WIL5 whole entry, looked up): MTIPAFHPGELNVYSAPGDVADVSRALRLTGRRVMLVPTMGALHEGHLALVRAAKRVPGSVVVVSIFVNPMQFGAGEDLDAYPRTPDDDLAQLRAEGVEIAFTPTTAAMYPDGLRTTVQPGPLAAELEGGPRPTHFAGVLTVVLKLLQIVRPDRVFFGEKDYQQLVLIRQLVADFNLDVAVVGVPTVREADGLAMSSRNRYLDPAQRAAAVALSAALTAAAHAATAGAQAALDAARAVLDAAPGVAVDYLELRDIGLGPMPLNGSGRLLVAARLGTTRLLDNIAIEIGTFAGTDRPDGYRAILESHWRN

Take `COCCn1c(=O)[nH]c2cc(C(=O)N3CCN(Cc4ccc5c(c4)OCO5)CC3)ccc2c1=O`: the inhibition (in general, the relative decrease from the control value, in per cent) was 0%.
On to `CCCC(=O)Nc1ccc2oc(-c3cccnc3)nc2c1`, for which the inhibition was 0%.
As to `Cc1cc(=O)n2nc(-c3ccccc3)sc2n1`, the inhibition was 0%.
As for `Cn1cnnc1Sc1nc2c(c(=O)n(C)c(=O)n2C)n1C`, the inhibition is 0%.
In the case of `CCC(NC(C)C)C(O)c1ccc(O)c2[nH]c(=O)ccc12` (stereo not drawn) it was 0%; in that of `CN(C)c1ccc(NC(=O)Cn2cc3c(n2)CCCC3)cc1`, 0%.
Turning to `N#CC1=C(N)OC2=C(CCC/C2=C/c2ccoc2)C1c1ccoc1` (stereo not drawn), the inhibition was 2%.
Consider `COc1ccc(OC)c(NC(=O)CCNS(=O)(=O)c2cccs2)c1`, for which the inhibition was 0%.
To `CCCOc1ccc2ccccc2c1/C=N/n1cnnc1` belongs 5%; to `CCNc1ccc(S(=O)(=O)C(F)(F)F)cc1NC(=O)C12CCC(CC1)C2`, 0%.
To `COCCn1c(Sc2nc(C)cs2)nc2c1c(=O)[nH]c(=O)n2C` belongs 0%; to `Cc1cc(OCC(=O)N2CCOCC2)cc2oc(=O)c3ccccc3c12`, 0%; to `COc1ccc(-c2nnc(SC(C)C(=O)Nc3nccs3)n2-c2ccccc2)cc1OC` (stereo not drawn), 0%.
In the case of `COC(=O)c1c(NC(=O)CSc2nnnn2C)sc(C)c1C` it was 0%; in that of `O=C1CCn2nc(-c3ccc(Cl)cc3)cc2N1`, 0%; in that of `COc1ccc(C(=O)COC(=O)CCn2nnc(-c3cccs3)n2)cc1`, 0%.
Regarding `CCOC(=O)c1[nH]c(CSc2nnc(-c3ccc(OC)cc3)o2)c(C(=O)OCC)c1C`, the inhibition is 0%.
For `COc1cc2c(C#N)c(N3CCOCC3)nc(N)c2c(N)n1`, the inhibition was 0%.
In the case of `O=C(CSc1ncc(-c2ccc(F)cc2)[nH]1)N1CCCCC1`, the inhibition is 0%.
To `CCc1ccc(NC(=O)CSc2nnc(Cc3cccn3C)n2-c2ccc(OC)cc2)cc1` belongs 0%.
In the case of `O=C(O)C1C2C=CC(O2)C1C(=O)NCc1ccc(Cl)cc1` (stereo not drawn) it was 13%; in that of `CCCNC(=O)CS(=O)(=O)Cc1nc(-c2cccc(OC)c2)oc1C`, 0%.
To `CC(C)CNS(=O)(=O)c1ccc(CCC(=O)N2CCOCC2)cc1` belongs 0%; to `CCN(CC)C(=O)C1=C(C)Nc2nnnn2C1c1cccnc1` (stereo not drawn), 0%.
Consider `O=C(C1CCCN(S(=O)(=O)c2ccc(Br)s2)C1)N1CCCCCC1` (stereo not drawn), for which the inhibition was 0%.
To `COc1cc(C)nc(N2CCCC(C(=O)Nc3cccc(Cl)c3Cl)C2)n1` (stereo not drawn) belongs 0%; to `O=C(NCC1CCCO1)C1CCCN(S(=O)(=O)c2cccc3nsnc23)C1` (stereo not drawn), 4%.
As to `CCOc1ccc(NC(=O)c2ccncc2)cc1`, the inhibition was 0%.
In the case of `CCOc1ccc(C2C(C#N)=C(N)Oc3cc(C)n(Cc4ccco4)c(=O)c32)cc1OC` (stereo not drawn) it was 2%; in that of `CCCn1c(SCC(=O)N2CCN(c3ccccc3)CC2)nc2ccccc2c1=O`, 0%; in that of `CCOc1ccc(OCc2cccc(C(=O)O)c2)cc1`, 6%.
In the case of `CCOC(=O)c1sc2nc3c(cc2c1N)COC(C)(C)C3` it was 12%; in that of `Cc1nn(-c2ccccc2)c(C)c1/C=N/O`, 0%.
To `CCCCc1c(O)nc(SCCN(C)C)n(-c2ccccc2)c1=O` belongs 0%; to `Cc1cc(C)c(-c2cc(C(=O)Nc3c(C)n(C)n(-c4ccccc4)c3=O)[nH]n2)c(O)c1`, 0%; to `COC(=O)Cn1cnc2c(nnn2-c2ccc(C)cc2)c1=O`, 0%.
Take `CC1CCCC(C)N1CCNC(=O)C1CCN(S(=O)(=O)N2CCCCC2)CC1` (stereo not drawn): the inhibition was 3%.
To `Cc1cccc(-c2cc3nc(C)cc(NCCCN(C)C)n3n2)c1` belongs 0%.
In the case of `O=C(CN1C(=O)COc2ccccc21)NCCCN1CCN(Cc2ccccc2)CC1` it was 0%; in that of `CCOC(=O)c1cc(C)n(CCCN2CCOCC2)c1C`, 0%.
For `Cc1ccc2c(c1)c1c(n2CC(O)Cn2c(C)nc3ccccc32)/C(=N\O)CCC1` (stereo not drawn), the inhibition was 5%.
To `COc1ccc(NC(=O)c2oc3ccc(S(=O)(=O)N4CCC5(CC4)OCCO5)cc3c2C)cc1` belongs 6%.
Take `Cc1cnc(-c2nnc(N(C)C(=O)C3CCOC3)s2)cn1` (stereo not drawn): the inhibition is 3%.
In the case of `O=C(Nc1cc(C(F)(F)F)ccc1Cl)C1CCN(c2nnc(-n3cccc3)s2)CC1` it was 3%.
On to `CCOc1ccc(NC(=O)CSc2nnc(Cc3cccn3C)n2-c2ccc(OC)cc2)cc1`, for which the inhibition was 1%.
In the case of `CCCS(=O)(=O)N1CCN(Cc2ccc(OCc3ccccc3)c(OC)c2)CC1` it was 4%; in that of `O=C(CS(=O)(=O)c1cn(Cc2ccc(F)cc2)c2ccccc12)N1CCCCC1`, 0%; in that of `COc1ccccc1N1CCN(S(=O)(=O)CC23CCC(CC2=O)C3(C)C)CC1` (stereo not drawn), 1%.
In the case of `O=C1CCC(=O)N1OCCCCOc1ccccc1` it was 2%; in that of `Cc1cc(C)c(NC(=O)Cn2cc3c(n2)CCCC3)c(C)c1`, 0%; in that of `CCOC(=O)CSc1nc2ccccc2c(=O)n1CCN1CCOCC1`, 0%.
For the compound `Cc1nnc(SCC(=O)NCCN2C(=O)CSC2=O)s1`, the inhibition is 7%.
On to `Cn1cccc1Cc1nnc(SCC(=O)NCc2ccc(F)cc2)n1-c1ccc(F)cc1`, for which the inhibition is 2%.
In the case of `CCN(CC)C(=O)C1=C(C)NC(=O)NC1c1c(F)cccc1Cl` (stereo not drawn) it was 0%; in that of `O=C(Cn1ncc2c(=O)oc3ccccc3c21)NCCCN1CCCC1=O`, 0%; in that of `CC(C)(C)c1ccc2c(c1)OCC(C(=O)O)O2` (stereo not drawn), 4%.
With `Cc1c2cnn(CC(=O)N3CCN(c4ncccn4)CC3)c(=O)c2c(C)n1Cc1ccc(F)cc1`, the inhibition was 0%.
To `c1ccc(-c2nn3c(Cn4nnc5ccccc54)nnc3s2)nc1` belongs 0%; to `CCc1nc(C)c(-c2ccccc2)c(=O)[nH]1`, 6%.
Take `CCOc1cccc(/C(O)=C2/C(=O)C(=O)N(CCN3CCOCC3)C2c2cccnc2)c1` (stereo not drawn): the inhibition was 0%.
To `CC1CC(C)CN(c2nc3c(c(=O)[nH]c(=O)n3C)n2CCCSc2nc3ccccc3s2)C1` (stereo not drawn) belongs 7%; to `COc1cccc(NC(=O)N2CCN(C(=O)C(Cc3ccc(OC)c(OC)c3)NC(C)=O)CC2)c1` (stereo not drawn), 0%.
As to `CC(NCc1ccco1)C(=O)N1CCc2ccccc2C1` (stereo not drawn), the inhibition was 5%.
In the case of `COc1ccc(-c2noc(-c3ccccc3C(=O)NCc3ccco3)n2)cc1` it was 3%; in that of `COc1ccc(C)cc1S(=O)(=O)N1CCN(Cc2ccccc2)CC1`, 11%; in that of `Cc1ccc(C2=N/C(=C/N3CCOCC3)C(=O)O2)cc1`, 1%.
In the case of `CCOC(=O)c1sc2nc(C)cc(C)c2c1N` it was 0%; in that of `CCOC(=O)C1CCN(c2nc3ccccc3nc2C(C#N)C(=O)OC(C)C)CC1` (stereo not drawn), 0%; in that of `Cc1c(C#N)sc2nc(-c3ccccc3)nc(N3CCCC3)c12`, 0%.
In the case of `COCCNC(=O)c1snc2ccc(Cl)cc12` it was 0%; in that of `O=C(c1ccccc1-c1ccccc1)N1CCN(c2ccccn2)CC1`, 0%; in that of `COc1ccc(N2CCN(c3ncnc4c3cnn4-c3ccc(C)cc3C)CC2)cc1`, 8%.
For the compound `CCOC(=O)C1CCCN(C(=O)c2sc3nc(-c4ccccc4)cn3c2C)C1` (stereo not drawn), the inhibition is 0%.
Take `COc1ccc(C2(C(=O)N3CCCC3)CCOCC2)cc1OC`: the inhibition is 6%.
`CC(=O)CC(=O)Nc1ccccc1NC(C)=O`: the inhibition is 3%.
Take `Cc1cc(C)c(NC(=O)C2CCCN2CCO)c(C)c1` (stereo not drawn): the inhibition is 0%.
To `Cc1ccc(NC(=O)CN2CC(C)SC2=NC2CCCCC2)cc1` (stereo not drawn) belongs 6%; to `COc1cc(OC)cc(-c2nc3cc(C)ccc3o2)c1`, 3%; to `CC(=O)c1cccc(NC(=O)CCNS(=O)(=O)c2cccc3nsnc23)c1`, 0%.
Turning to `Cc1ccc(CNc2cc(-c3nn4c(C)nnc4s3)ccc2C)s1`, the inhibition is 4%.
In the case of `COc1ccccc1C(=O)N1CCN(C(=O)COc2cccc(C)c2)CC1` it was 3%.
To `CS(=O)(=O)NCc1nnc(SCC(=O)NC2CCCCC2)n1-c1ccc(F)cc1` belongs 0%; to `CCCC(=O)Nc1ccccc1NC(=O)CCC`, 0%; to `COc1ccc(OCC(=O)N2CC3(C)CC2CC(C)(C)C3)cc1` (stereo not drawn), 0%.
For `Cc1cc(C)nc(N2CCC(C(=O)Nc3ccc4c(c3)CCC4)CC2)n1`, the inhibition is 5%.
In the case of `O=C(CCN1C(=O)COc2ccccc21)N1CCN(c2ccccn2)CC1` it was 0%; in that of `CCOc1nc(OCC)nc(N2CCC(C)CC2)n1`, 0%.
In the case of `Cn1c(=O)c2c([nH]c(=O)n2C)n(C)c1=O`, the inhibition is 0%.
In the case of `O=C(Cn1nnc2ccccc2c1=O)NC1CCCc2ccccc21` (stereo not drawn) it was 5%.
Turning to `O=C1CC(c2cccc(Cl)c2)Cc2nc(N3CCN(c4ccccc4)CC3)ncc21` (stereo not drawn), the inhibition was 0%.
In the case of `Cc1nn(-c2ccc(F)cc2)c2sc(C(=O)N3CCCCCC3)cc12` it was 0%.
To `COC(=O)c1c(C(=O)OC)n(CCCN)c2ccc(C)cc12` belongs 9%; to `Cc1ccc(-n2c(=O)c3sccc3n(CC(=O)NCc3ccco3)c2=O)cc1`, 0%.
In the case of `C[N+](C)(C)CCCCCCCCCC[N+](C)(C)C` it was 4%; in that of `CC(C)CCn1c(N)c(S(=O)(=O)c2cccs2)c2nc3ccccc3nc21`, 0%.
Turning to `COc1ccccc1-n1cnc(N)c1C(C)=O`, the inhibition was 0%.
On to `O=C(CCS(=O)(=O)c1cccc2nonc12)Nc1cccc2c1CCCC2`, for which the inhibition was 1%.
Consider `COc1ccc(N2CCN(c3ccc(NC(=O)C4CCCCC4)cc3C#N)CC2)cc1`, for which the inhibition is 0%.
To `COC(=O)c1oc2ccc(OC)cc2c1N` belongs 5%; to `CCSc1nc2ccccc2n1CCC(=O)O`, 0%; to `CCOC(=O)C(C)C1(O)c2ccccc2-c2ncccc21` (stereo not drawn), 0%.
To `CC1(C)CC(=O)C=C(NCCN2CCN(C(=O)Nc3ccccc3)CC2)C1` belongs 5%; to `O=C(CSc1nnc(-c2ccc(Br)cc2)n1C1CCCCC1)N1CCCC1`, 2%.
